# Measured values: publication PMC11062922 (Nature Chemical Biology, 2023)
# Like-named read-outs stand apart in the source and are kept apart here.
# Columns and labels:
# Conditions in all cases: read-out: apparent Kd, n = 1
# CLK4 = test system: CLK4
# FER = test system: FER
# FLT4 = test system: FLT4
# [1] = compound concentrations:100 nM and 1000 nM (sheet 'Lestaurtinib' of Supplementary Table 1),run:Lestaurtinib_02795_R1,Plate:MR022
# [2] = compound concentrations:100 nM and 1000 nM (sheet 'Lestaurtinib' of Supplementary Table 1),run:Lestaurtinib_02795_R2,Plate:MR022
# [3] = compound concentrations:100 nM and 1000 nM (sheet 'Lestaurtinib' of Supplementary Table 1),run:Lestaurtinib_02802_R2,Plate:MR029
# [4] = compound concentrations:100 nM and 1000 nM (sheet 'Lestaurtinib' of Supplementary Table 1),run:Lestaurtinib_02802_R3,Plate:MR029
# [5] = compound concentrations:100 nM and 1000 nM (sheet 'Lestaurtinib' of Supplementary Table 1),run:Lestaurtinib_03172_R3,Plate:MR031
# [6] = compound concentrations:100 nM and 1000 nM (sheet 'Lestaurtinib' of Supplementary Table 1),run:Lestaurtinib_03252_R2,Plate:MR032
# [7] = compound concentrations:100 nM and 1000 nM (sheet 'Lestaurtinib' of Supplementary Table 1),run:Lestaurtinib_03260_R1,Plate:MR033
# [8] = compound concentrations:100 nM and 1000 nM (sheet 'Lestaurtinib' of Supplementary Table 1),run:Lestaurtinib_03260_R2,Plate:MR033
# [9] = compound concentrations:100 nM and 1000 nM (sheet 'Lestaurtinib' of Supplementary Table 1),run:Lestaurtinib_03260_R3,Plate:MR033
# [10] = compound concentrations:100 nM and 1000 nM (sheet 'Lestaurtinib' of Supplementary Table 1),run:Lestaurtinib_02339_R1,Plate:MR001
# [11] = compound concentrations:100 nM and 1000 nM (sheet 'Lestaurtinib' of Supplementary Table 1),run:Lestaurtinib_02339_R2,Plate:MR001
# [12] = compound concentrations:100 nM and 1000 nM (sheet 'Lestaurtinib' of Supplementary Table 1),run:Lestaurtinib_02364_R2,Plate:MR002
substance,measurement,setting,value
Lestaurtinib,potency estimated from few doses,"CLK4; compound concentrations:100 nM and 1000 nM (sheet 'Lestaurtinib' of Supplementary Table 1),run:Lestaurtinib_02768_R3,Plate:MR028",50.7 nM
same,potency estimated from few doses,CLK4; [1],63.3 nM
same,potency estimated from few doses,CLK4; [2],42.4 nM
same,potency estimated from few doses,CLK4; [3],62.9 nM
same,potency estimated from few doses,CLK4; [4],42.9 nM
same,potency estimated from few doses,"CLK4; compound concentrations:100 nM and 1000 nM (sheet 'Lestaurtinib' of Supplementary Table 1),run:Lestaurtinib_02896_R1,Plate:MR030",45.2 nM
same,potency estimated from few doses,"CLK4; compound concentrations:100 nM and 1000 nM (sheet 'Lestaurtinib' of Supplementary Table 1),run:Lestaurtinib_02896_R2,Plate:MR030",44.9 nM
same,potency estimated from few doses,CLK4; [5],82.5 nM
same,potency estimated from few doses,CLK4; [6],38.7 nM
same,potency estimated from few doses,CLK4; [7],95 nM
same,potency estimated from few doses,CLK4; [8],130 nM
same,potency estimated from few doses,CLK4; [9],60.5 nM
same,potency estimated from few doses,FER; [10],361 nM
same,potency estimated from few doses,FER; [11],254 nM
same,potency estimated from few doses,"FER; compound concentrations:100 nM and 1000 nM (sheet 'Lestaurtinib' of Supplementary Table 1),run:Lestaurtinib_02339_R3,Plate:MR001",336 nM
same,potency estimated from few doses,"FER; compound concentrations:100 nM and 1000 nM (sheet 'Lestaurtinib' of Supplementary Table 1),run:Lestaurtinib_02364_R1,Plate:MR002",298 nM
same,potency estimated from few doses,FER; [12],396 nM
same,potency estimated from few doses,"FER; compound concentrations:100 nM and 1000 nM (sheet 'Lestaurtinib' of Supplementary Table 1),run:Lestaurtinib_02367_R1,Plate:MR003",327 nM
same,potency estimated from few doses,"FER; compound concentrations:100 nM and 1000 nM (sheet 'Lestaurtinib' of Supplementary Table 1),run:Lestaurtinib_02367_R2,Plate:MR003",319 nM
same,potency estimated from few doses,"FER; compound concentrations:100 nM and 1000 nM (sheet 'Lestaurtinib' of Supplementary Table 1),run:Lestaurtinib_02367_R3,Plate:MR003",310 nM
same,potency estimated from few doses,"FER; compound concentrations:100 nM and 1000 nM (sheet 'Lestaurtinib' of Supplementary Table 1),run:Lestaurtinib_02381_R1,Plate:MR004",385 nM
same,potency estimated from few doses,"FER; compound concentrations:100 nM and 1000 nM (sheet 'Lestaurtinib' of Supplementary Table 1),run:Lestaurtinib_02381_R2,Plate:MR004",362 nM
same,potency estimated from few doses,"FER; compound concentrations:100 nM and 1000 nM (sheet 'Lestaurtinib' of Supplementary Table 1),run:Lestaurtinib_02381_R3,Plate:MR004",336 nM
same,potency estimated from few doses,"FER; compound concentrations:100 nM and 1000 nM (sheet 'Lestaurtinib' of Supplementary Table 1),run:Lestaurtinib_02407_R3,Plate:MR005",459 nM
same,potency estimated from few doses,"FER; compound concentrations:100 nM and 1000 nM (sheet 'Lestaurtinib' of Supplementary Table 1),run:Lestaurtinib_02422_R3,Plate:MR006",307 nM
same,potency estimated from few doses,"FER; compound concentrations:100 nM and 1000 nM (sheet 'Lestaurtinib' of Supplementary Table 1),run:Lestaurtinib_02437_R2,Plate:MR007",347 nM
same,potency estimated from few doses,"FER; compound concentrations:100 nM and 1000 nM (sheet 'Lestaurtinib' of Supplementary Table 1),run:Lestaurtinib_02437_R3,Plate:MR007",30.6 nM
same,potency estimated from few doses,"FER; compound concentrations:100 nM and 1000 nM (sheet 'Lestaurtinib' of Supplementary Table 1),run:Lestaurtinib_02438_R1,Plate:MR008",352 nM
same,potency estimated from few doses,"FER; compound concentrations:100 nM and 1000 nM (sheet 'Lestaurtinib' of Supplementary Table 1),run:Lestaurtinib_02438_R2,Plate:MR008",345 nM
same,potency estimated from few doses,"FER; compound concentrations:100 nM and 1000 nM (sheet 'Lestaurtinib' of Supplementary Table 1),run:Lestaurtinib_02438_R3,Plate:MR008",356 nM
same,potency estimated from few doses,"FER; compound concentrations:100 nM and 1000 nM (sheet 'Lestaurtinib' of Supplementary Table 1),run:Lestaurtinib_02443_R1,Plate:MR009",347 nM
same,potency estimated from few doses,"FER; compound concentrations:100 nM and 1000 nM (sheet 'Lestaurtinib' of Supplementary Table 1),run:Lestaurtinib_02443_R2,Plate:MR009",358 nM
same,potency estimated from few doses,"FER; compound concentrations:100 nM and 1000 nM (sheet 'Lestaurtinib' of Supplementary Table 1),run:Lestaurtinib_02473_R2,Plate:MR010",343 nM
same,potency estimated from few doses,"FER; compound concentrations:100 nM and 1000 nM (sheet 'Lestaurtinib' of Supplementary Table 1),run:Lestaurtinib_02482_R1,Plate:MR011",406 nM
same,potency estimated from few doses,"FER; compound concentrations:100 nM and 1000 nM (sheet 'Lestaurtinib' of Supplementary Table 1),run:Lestaurtinib_02482_R2,Plate:MR011",336 nM
same,potency estimated from few doses,"FER; compound concentrations:100 nM and 1000 nM (sheet 'Lestaurtinib' of Supplementary Table 1),run:Lestaurtinib_02487_R1,Plate:MR012",221 nM
same,potency estimated from few doses,"FER; compound concentrations:100 nM and 1000 nM (sheet 'Lestaurtinib' of Supplementary Table 1),run:Lestaurtinib_02496_R1,Plate:MR013",306 nM
same,potency estimated from few doses,"FER; compound concentrations:100 nM and 1000 nM (sheet 'Lestaurtinib' of Supplementary Table 1),run:Lestaurtinib_02566_R1,Plate:MR014",269 nM
same,potency estimated from few doses,"FER; compound concentrations:100 nM and 1000 nM (sheet 'Lestaurtinib' of Supplementary Table 1),run:Lestaurtinib_02572_R2,Plate:MR015",259 nM
same,potency estimated from few doses,"FER; compound concentrations:100 nM and 1000 nM (sheet 'Lestaurtinib' of Supplementary Table 1),run:Lestaurtinib_02572_R3,Plate:MR015",447 nM
same,potency estimated from few doses,"FER; compound concentrations:100 nM and 1000 nM (sheet 'Lestaurtinib' of Supplementary Table 1),run:Lestaurtinib_02584_R1,Plate:MR017",332 nM
same,potency estimated from few doses,"FER; compound concentrations:100 nM and 1000 nM (sheet 'Lestaurtinib' of Supplementary Table 1),run:Lestaurtinib_02584_R3,Plate:MR017",351 nM
same,potency estimated from few doses,"FER; compound concentrations:100 nM and 1000 nM (sheet 'Lestaurtinib' of Supplementary Table 1),run:Lestaurtinib_02601_R2,Plate:MR018",394 nM
same,potency estimated from few doses,"FER; compound concentrations:100 nM and 1000 nM (sheet 'Lestaurtinib' of Supplementary Table 1),run:Lestaurtinib_02601_R3,Plate:MR018",42.4 nM
same,potency estimated from few doses,"FER; compound concentrations:100 nM and 1000 nM (sheet 'Lestaurtinib' of Supplementary Table 1),run:Lestaurtinib_02606_R2,Plate:MR019",83.6 nM
same,potency estimated from few doses,"FER; compound concentrations:100 nM and 1000 nM (sheet 'Lestaurtinib' of Supplementary Table 1),run:Lestaurtinib_02606_R3,Plate:MR019",355 nM
same,potency estimated from few doses,"FER; compound concentrations:100 nM and 1000 nM (sheet 'Lestaurtinib' of Supplementary Table 1),run:Lestaurtinib_02624_R3,Plate:MR020",365 nM
same,potency estimated from few doses,"FER; compound concentrations:100 nM and 1000 nM (sheet 'Lestaurtinib' of Supplementary Table 1),run:Lestaurtinib_02724_R2,Plate:MR021",436 nM
same,potency estimated from few doses,"FER; compound concentrations:100 nM and 1000 nM (sheet 'Lestaurtinib' of Supplementary Table 1),run:Lestaurtinib_02748_R1,Plate:MR024",268 nM
same,potency estimated from few doses,"FER; compound concentrations:100 nM and 1000 nM (sheet 'Lestaurtinib' of Supplementary Table 1),run:Lestaurtinib_02748_R3,Plate:MR024",278 nM
same,potency estimated from few doses,"FER; compound concentrations:100 nM and 1000 nM (sheet 'Lestaurtinib' of Supplementary Table 1),run:Lestaurtinib_02752_R1,Plate:MR025",356 nM
same,potency estimated from few doses,"FER; compound concentrations:100 nM and 1000 nM (sheet 'Lestaurtinib' of Supplementary Table 1),run:Lestaurtinib_02752_R2,Plate:MR025",297 nM
same,potency estimated from few doses,"FER; compound concentrations:100 nM and 1000 nM (sheet 'Lestaurtinib' of Supplementary Table 1),run:Lestaurtinib_02752_R3,Plate:MR025",327 nM
same,potency estimated from few doses,"FER; compound concentrations:100 nM and 1000 nM (sheet 'Lestaurtinib' of Supplementary Table 1),run:Lestaurtinib_02765_R1,Plate:MR026",564 nM
same,potency estimated from few doses,"FER; compound concentrations:100 nM and 1000 nM (sheet 'Lestaurtinib' of Supplementary Table 1),run:Lestaurtinib_02765_R2,Plate:MR026",481 nM
same,potency estimated from few doses,"FER; compound concentrations:100 nM and 1000 nM (sheet 'Lestaurtinib' of Supplementary Table 1),run:Lestaurtinib_02765_R3,Plate:MR026",549 nM
same,potency estimated from few doses,"FER; compound concentrations:100 nM and 1000 nM (sheet 'Lestaurtinib' of Supplementary Table 1),run:Lestaurtinib_02766_R1,Plate:MR027",277 nM
same,potency estimated from few doses,"FER; compound concentrations:100 nM and 1000 nM (sheet 'Lestaurtinib' of Supplementary Table 1),run:Lestaurtinib_02766_R2,Plate:MR027",25.3 nM
same,potency estimated from few doses,"FER; compound concentrations:100 nM and 1000 nM (sheet 'Lestaurtinib' of Supplementary Table 1),run:Lestaurtinib_02766_R3,Plate:MR027",321 nM
same,potency estimated from few doses,FER; [1],454 nM
same,potency estimated from few doses,FER; [2],356 nM
same,potency estimated from few doses,"FER; compound concentrations:100 nM and 1000 nM (sheet 'Lestaurtinib' of Supplementary Table 1),run:Lestaurtinib_02795_R3,Plate:MR022",372 nM
same,potency estimated from few doses,FER; [3],296 nM
same,potency estimated from few doses,FER; [4],12.4 nM
same,potency estimated from few doses,"FER; compound concentrations:100 nM and 1000 nM (sheet 'Lestaurtinib' of Supplementary Table 1),run:Lestaurtinib_03172_R2,Plate:MR031",386 nM
same,potency estimated from few doses,FER; [5],315 nM
same,potency estimated from few doses,FER; [6],25 nM
same,potency estimated from few doses,FER; [7],469 nM
same,potency estimated from few doses,FER; [8],487 nM
same,potency estimated from few doses,FER; [9],351 nM
same,potency estimated from few doses,FLT4; [10],345 nM
same,potency estimated from few doses,FLT4; [11],300 nM
same,potency estimated from few doses,FLT4; [12],289 nM
